Results from ChEMBL document CHEMBL3988442, “University of Dundee, Small-Polar-MMV Screening Library” (2021).

biological target: AMP-activated protein kinase, AMPK (Homo sapiens) (UniProt P54646+O43741+P54619+Q9UGJ0+Q9Y478+Q13131+Q9UGI9); assay: AMP-dependent Kinase enzyme assay. An in vitro enzyme assay that detects ADP turnover that is directly proportional to AMPK activity. This uses naive AMPK that is activated during the assay with MK-8722; assay type: functional; set-up: scale not given: direction of the effect not stated beside the values; details: 30 µM

Structure (SMILES) | Percent Effect [%]
Cc1nc2cc(-c3nccn3C)nn2c(N2CCC(O)CC2)c1C | 20.2
CC1CN(c2ncnc3sccc23)CCN1c1nccs1 (stereo not given) | 16.9
CC(=O)N1CCCC1(C(=O)N1CCCC1)c1cnccn1 (stereo not given) | -0.265
NC(=O)C1(Cc2ccccc2-c2cncnc2)CCCNC1 (stereo not given) | 3.1
CCN(CC(=O)NC(C)C)C(=O)c1csc(Cc2ccccc2)n1 | -2.97
COc1ccc(OCc2nc3cc4c(cc3c(=O)o2)OCCCO4)cc1 | -6.13
Cc1csc(C(=O)N2CCC(S(C)(=O)=O)C2)c1 (stereo not given) | -5.3
Oc1c(F)cc(CNc2cccc(-c3nnc[nH]3)c2)cc1F | 40.3
COc1ccc(C(=O)NC2CCN(c3ncccn3)CC2)cc1F | -7.58
CCn1c(C2CCNCC2)nn(CCn2cncn2)c1=O | 3.82
CN(Cc1ccccc1-n1cccn1)C[C@@H]1CCCN2CCCC[C@H]12 | -9.27
CN(C)c1cccc(C(=O)Nc2ccn(CCc3ccncc3)n2)c1 | 12.1
NC(=O)c1ccnc(N2CCCC(CO)(Cc3ccccc3)C2)c1 (stereo not given) | 11.6
N#CCCn1cnc2c(Br)cccc2c1=O | -5.95
O=S(=O)(NC1CCOC1)c1ccc(C(F)(F)F)nc1 (stereo not given) | 6.19
CSc1nccc(N2CCC3(CCCN(CCc4ccccc4)C3)C2)n1 (stereo not given) | 5.34
O=C(CNc1ccc(OCC2CCOCC2)cc1)NCc1ccco1 | 0.773
O=C(NCC1CCOC1)c1cc(-c2ccc(Cl)cc2)n[nH]1 (stereo not given) | 1
COc1cc(CN2CCC(COCc3ccccc3)CC2)cc(OC)c1 | 0.75
Cc1ccc(C(=O)NCCC2CN(C3CCCC3)CCO2)c(C)c1 (stereo not given) | 4.11

Structure (SMILES) | Percent Effect [%]
CC(C)(NCCOc1ccc(CC#N)cc1)c1nccs1 | -2.44
COc1ccc(F)cc1-c1ccccc1CC1CNCCNC1=O (stereo not given) | 4.74
CCNC(=O)[C@@H]1C[C@H](N)CN1c1cc(C(F)(F)F)nc(N(C)C)n1 | -12
Cn1cccc1C1CCCN1Cc1noc(C(C)(C)C)n1 (stereo not given) | -15
CC(C)c1ccc(CC(=O)N2CCCC3(CN(C)C(=O)O3)C2)cc1 (stereo not given) | 15
CSc1nccc(N2CCC3(CCCN(Cc4ccc(F)cc4)C3)C2)n1 (stereo not given) | 3.61
Cc1nc(C)n(CC2CCCN2c2ncnc3sc(C)c(C)c23)n1 (stereo not given) | -3.96
Cc1ccc(CNC(=O)NCc2ccco2)s1 | 2.27
CCc1cc(N2CCC(NCc3ccc(C)o3)CC2)ncn1 | 6.83
CN(Cc1csc(-c2ccccc2)n1)Cc1ncccc1C(=O)O | 5.39
CCc1nc(C2CCCN2Cc2ncc(C)c(OC)c2C)no1 (stereo not given) | 0.391
Cc1ccc(NC(=O)NCCn2cnc(C)c(C)c2=O)cc1F | 1.89
O=C(Cn1ccc2ncccc2c1=O)N1CCSCC1 | -4.34
COCc1c(Br)cccc1NC(=O)N(C)CCO | -5.13
Cc1nccn1CCCN1CCC(c2nccn2CC2CCC2)CC1 | -9.78
OCC1(CCOc2ccccc2)CCN(c2ccc(Cl)cn2)CC1 | -2.64
CCOc1ccc(CN(C)C(=O)c2nc(N3CCCC3)ncc2Cl)cc1 | -1.93
Cc1occc1CNc1ncccc1S(N)(=O)=O | 6.37
O=C(NCCS(=O)(=O)N1CCN(c2ncccn2)CC1)c1ccccc1 | -4.77
O=c1[nH]nc(CNCc2ccc(OC34CCCN(CC3)C4)cc2)[nH]1 (stereo not given) | -7.25
